Bioassay records: PubChem BioAssay, several laboratories
Shown are actives, neighbours in structure and some others; about 1.1% of the full set was active somewhere.
BJeLR lethal – BJeLR cell viability loss | BJeLR (HRASV12) viability, CellTiter-Glo ATP luminescence, 48 h | inhibition, % (no concentration beside the values) | 300,000 tested, 0.17% active | AID 1554; in the data active means inhibition above about 50%
MazF activator – increases E. coli MazEF RNase cleavage of RNA; FAM/BHQ RNA-DNA oligo cleavage fluorescence, 5 h; AID 504720; 350,000 tested, 0.32% active; activation, % at 20 µM; P0AE70; in the data active means activation above about 50%
Target sequence (P0AE70 whole entry, looked up): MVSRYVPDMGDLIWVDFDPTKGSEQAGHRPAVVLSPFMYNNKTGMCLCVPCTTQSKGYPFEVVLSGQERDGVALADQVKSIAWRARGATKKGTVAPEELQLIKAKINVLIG
PrPC TRFRET – reduces human prion protein on the cell surface; P04156; cell surface PrPC, TR-FRET read-out; inhibition, % at 13.8 µM; 370,000 tested, 0.43% active; in the data active means inhibition above about 24%; further: 0% = median of the test wells and 100% = reference compound wells
PrP UTR inh – inhibition of PrP 5' UTR reporter expression; AID 488862; inhibition, % (concentration not given with the values); 340,000 tested, 0.35% active; cell-based PrP 5' UTR mRNA reporter, plate reader; in the data active means inhibition above about 52%; further: 0 = median of the neutral control wells
Active calls of the source: *.

`COc1ccc(-c2cc(C)no2)cc1S(=O)(=O)N1CCOc2ccc(C)cc21` gave BJeLR lethal -11.8, MazF activator 76.2*, PrPC TRFRET -1.0 and PrP UTR inh -20.9.
`Cc1ccc(S(=O)(=O)N/N=C/c2ccc(O)cc2O)cc1[N+](=O)[O-]` gave BJeLR lethal 4.0, MazF activator 4.3, PrPC TRFRET 3.6 and PrP UTR inh -14.0.
`CCN(CCNc1ccc([N+](=O)[O-])c2cccnc12)S(=O)(=O)c1ccc(Cl)cc1` gave BJeLR lethal 9.5, MazF activator 7.6, PrPC TRFRET -3.0 and PrP UTR inh -11.2.
COCc1[nH]nc2c1C(c1cc(OC)c(O)c(OC)c1)C(C#N)=C(N)O2 (stereo not drawn) was read as BJeLR lethal -10.1, MazF activator 195.3*, PrPC TRFRET -7.6 and PrP UTR inh -2.8.
CCOC(=O)c1cccc(-[n+]2c(-c3ccccc3)cc(-c3ccccc3)cc2-c2ccccc2)c1 was read as BJeLR lethal 8.6, MazF activator 20.6, PrPC TRFRET -7.4 and PrP UTR inh 11.0.
For Cc1cccc2cc3c(N)c(C#N)sc3nc12 the results were BJeLR lethal -3.7, MazF activator 92.3*, PrPC TRFRET -7.7 and PrP UTR inh -22.2.
`CCN(CC)c1ccc(/C=N/NC(=O)c2nnn(-c3nonc3N)c2C(C)C)c(O)c1` gave BJeLR lethal 88.5*, MazF activator 1.5, PrPC TRFRET 23.2 and PrP UTR inh 33.6.
For CCOc1ccccc1NC(=O)Nc1ccccn1 the results were BJeLR lethal -5.3, MazF activator -18.4, PrPC TRFRET -5.4 and PrP UTR inh -17.0.
CC(C)c1ccc[n+](-c2nc([O-])sc2C=O)c1 was read as BJeLR lethal 2.6, MazF activator -3.5 and PrPC TRFRET -12.0.
Screening COCCN(C(=O)c1cccc(N2C(=O)CCC2=O)c1)c1nc(-c2ccc([N+](=O)[O-])cc2)cs1 returned BJeLR lethal -1.7, MazF activator -9.9, PrPC TRFRET -7.8 and PrP UTR inh -16.3.
`Cc1ccc(C2C(C#N)=C(N)Oc3n[nH]c(-c4cccs4)c32)cc1` (stereo not drawn) gave BJeLR lethal 10.2, MazF activator 4.9, PrPC TRFRET -3.1 and PrP UTR inh -29.6.
For CCN1CCN(CC(=O)N2N=C(c3cccs3)CC2c2ccc(OC)c(OC)c2)C(=O)C1=O (stereo not drawn) the results were BJeLR lethal 5.4, MazF activator -2.9, PrPC TRFRET -17.2 and PrP UTR inh -10.7.
For COc1ccccc1/C=C/C=C1\Oc2c(ccc(O)c2CN(C)C)C1=O the results were BJeLR lethal 12.8, MazF activator -158.0, PrPC TRFRET -28.3 and PrP UTR inh 1.6.
Screening COc1ccc(C2C(C#N)=C(N)SC(N)=C2C#N)cc1OC returned BJeLR lethal 7.6, MazF activator -108.5, PrPC TRFRET 58.7* and PrP UTR inh -19.7.
`CC(=O)C(Sc1ccc2nnc(-c3ccc(F)cc3)n2n1)C(C)=O` gave BJeLR lethal 5.2, MazF activator 9.0, PrPC TRFRET -6.7 and PrP UTR inh -10.5.
CCOC(=O)Cn1c(=NC(=O)c2ccc([N+](=O)[O-])s2)sc2ccccc21 was read as BJeLR lethal 8.6, MazF activator 276.1*, PrPC TRFRET 7.9 and PrP UTR inh -22.5.
COc1ccc(N/N=C(/N=Nc2nc(C)cc(=O)[nH]2)c2ccccc2)cc1 was read as BJeLR lethal 67.3*, MazF activator 1.2, PrPC TRFRET 7.2 and PrP UTR inh -37.7.
`CC(C)(C)c1ccc(C#C[C@@H]2C=C[C@H](O)[C@@H](COC(=O)Nc3ccccc3)O2)cc1` gave PrPC TRFRET 1.3.
Screening Cc1cccc2cc3c(N)c(C(=O)N4CCc5ccccc54)sc3nc12 returned BJeLR lethal -8.9, MazF activator 86.4*, PrPC TRFRET 4.7 and PrP UTR inh -27.1.
`CCOC(=O)C1=C(C)N(CC(C)C)C(=O)/C1=C\c1cccs1` gave BJeLR lethal -7.5, MazF activator 58.8*, PrPC TRFRET -0.7 and PrP UTR inh -0.9.
Screening CCN(CCNc1ccc([N+](=O)[O-])c2cccnc12)S(=O)(=O)c1ccccc1 returned BJeLR lethal 4.8, MazF activator 138.3*, PrPC TRFRET 3.6 and PrP UTR inh -41.4.
Screening CCC1CCCCN1S(=O)(=O)c1ccc(NC(=O)c2ccncc2)cc1 (stereo not drawn) returned BJeLR lethal 17.4, MazF activator -2.6, PrPC TRFRET 14.4 and PrP UTR inh -17.5.
Screening COC(=O)c1cc2c(c3c4cc(OC)ccc4n(S(=O)(=O)c4ccc(C)cc4)c13)C(=O)N(C)C2 returned PrPC TRFRET 8.6.
Cc1ccc(N=Nc2[nH]c3ccccc3c2O)cc1 was read as BJeLR lethal 2.6, MazF activator 564.5*, PrPC TRFRET 5.0 and PrP UTR inh -54.6.
For CCN(CC)C(=O)Cn1cc(C(=O)C(=O)N2CCCc3ccccc32)c2ccccc21 the results were MazF activator 16.6, PrPC TRFRET -3.4 and PrP UTR inh -20.3.
For CC/C(C)=N/NS(=O)(=O)c1ccc(C)c([N+](=O)[O-])c1 the results were BJeLR lethal 0.8, MazF activator 121.9*, PrPC TRFRET -5.8 and PrP UTR inh -9.1.
C/C(CC(=O)Nc1cc(C)ccn1)=N\NC(=O)C(=O)Nc1cccc(C)c1 was read as BJeLR lethal -2.4, MazF activator 194.7*, PrPC TRFRET 5.7 and PrP UTR inh -57.2.
COc1ccc(/C=C/C(=O)NCCN2CCOCC2)cc1OC was read as BJeLR lethal -3.1, MazF activator 4.0, PrPC TRFRET 4.9 and PrP UTR inh -9.6.
For CCN(CC)C(=O)c1ccc(NC(=O)Nc2ccccc2F)cc1 the results were BJeLR lethal 54.9*, MazF activator 9.6, PrPC TRFRET 3.9 and PrP UTR inh 43.6.
Screening CCC(C)(C)C1CCC(=NNS(=O)(=O)c2ccc(C)c([N+](=O)[O-])c2)CC1 (stereo not drawn) returned BJeLR lethal -2.0, MazF activator 125.1*, PrPC TRFRET 0.7 and PrP UTR inh -42.0.
For CSc1n[nH]c(-c2cccs2)n1 the results were PrPC TRFRET -5.7.
Screening Cc1ccc(OCc2nnc(SCC(=O)Nc3ccccc3-c3ccccc3)n2Cc2ccco2)cc1 returned PrPC TRFRET 14.4.
Screening C=C1C(=O)O[C@@H]2C[C@@H](C)[C@H]3C=CC(=O)[C@]3(O)C[C@@H]12 returned BJeLR lethal 65.9*, MazF activator 3.4, PrPC TRFRET -10.2 and PrP UTR inh -7.2.
Cc1ccccc1-c1ccc2c(c1)[C@@H]1C[C@H]3[C@@H](CN1CC2)[C@H](C)OC(C1CCCCC1)N3C (stereo partly drawn) was read as PrPC TRFRET 1.8.
For COc1cc(OC)cc(C(=O)N2CCN(Cc3cccc(F)c3)CC2)c1 the results were BJeLR lethal -0.7, MazF activator 4.3, PrPC TRFRET -2.7 and PrP UTR inh -1.7.
CCOc1ccc(-c2c(C)n(-c3ccc(OCC)cc3)c3[n+]2CCCCC3)cc1 was read as BJeLR lethal 69.9*, MazF activator 9.0, PrPC TRFRET 28.3* and PrP UTR inh -10.0.
Screening COc1ccc(C(=O)Nc2cc(OC)c(Cl)cc2Cl)cc1 returned BJeLR lethal 8.0, MazF activator -15.8, PrPC TRFRET 10.0 and PrP UTR inh -17.4.
